Bioassay records (PubChem)
A selection: hits, their analogues and other compounds. The true share with any hit is near 3.7%.
Wnt bcat act = activators of Wnt/beta-catenin signaling. Wnt/beta-catenin reporter cell assay, activator, plate reader. activation, % at 9.35 µM. actives 1.2% (n = 300,000). AID 743398; in the data active = activation above about 30%, passing the limit was not always enough;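 note: 0% = neutral control wells and 100% = positive control wells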
rRNA inh HTS = selective bacterial rRNA inhibition in E. coli; actives 1.6% (n = 350,000); E. coli WT GFP vs humanized-ribosome RFP mutants, fluorescence, 24 h; active compounds read low; DMSO median 0, no signal -100; GFP signal change (wild-type ribosome), % (test concentration not listed);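 active = significant combined selectivity score with lowered wild-type GFP, culture density cut under 30%, mutant RFP and density less affected; inactive = any of these conditions unmet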
AF4-AF9 inh = inhibitors of human MLL-AF4/AF9 interaction. AlphaScreen, biotin-AF4 peptide binding to FLAG-AF9. inhibition, % at 10 µM. actives 0.47% (n = 350,000). AID 651704;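 active = every replicate reaching a set inhibition limit, whatever the replicate mean, cut at about 25% in these data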;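 note: 0% = plate neutral control median and 100% = total signal loss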
Target sequence (P42568 whole entry, looked up): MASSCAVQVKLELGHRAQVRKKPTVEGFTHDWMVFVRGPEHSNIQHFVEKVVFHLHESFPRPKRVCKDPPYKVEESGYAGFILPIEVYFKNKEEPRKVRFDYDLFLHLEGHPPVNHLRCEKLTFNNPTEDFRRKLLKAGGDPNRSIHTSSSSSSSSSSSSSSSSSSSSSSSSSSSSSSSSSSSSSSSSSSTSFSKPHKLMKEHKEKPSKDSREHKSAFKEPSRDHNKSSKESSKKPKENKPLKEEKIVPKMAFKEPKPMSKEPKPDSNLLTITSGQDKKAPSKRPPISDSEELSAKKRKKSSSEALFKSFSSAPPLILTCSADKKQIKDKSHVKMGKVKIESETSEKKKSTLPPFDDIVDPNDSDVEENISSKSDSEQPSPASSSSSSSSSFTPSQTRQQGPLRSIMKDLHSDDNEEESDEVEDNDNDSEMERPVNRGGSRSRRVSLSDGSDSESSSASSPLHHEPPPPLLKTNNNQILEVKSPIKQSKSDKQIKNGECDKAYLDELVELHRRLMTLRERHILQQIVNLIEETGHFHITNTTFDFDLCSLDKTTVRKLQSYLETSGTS
esBAF inh = inhibitors of esBAF chromatin remodeling in mouse ES cells; Bmi1-luciferase knock-in reporter, 24 h; 100% = twice the neutral-well signal; reporter increase, % at 12.5 µM; actives 2% (n = 350,000); in the data active = activation above about 40%;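 note: 0% = median of the plate's neutral control wells and 100% = double that signal; a rise in the Bmi1 reporter signal indicates esBAF inhibition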
MITF TRPM1 HTS = activators of MITF-driven TRPM1 promoter activity in SK-MEL-5 cells. SK-MEL-5 TRPM1-promoter luciferase, 24 h; % of positive control, neutral wells = 0. activation, % at 12.5 µM. AID 588334. actives 0.75% (n = 300,000);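 active = mean activation of at least 80% with every replicate also reaching 80%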;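 note: 0% = neutral control wells and 100% = parthenolide positive control wells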
Starred values were filed as active, the others as inactive.

For COc1cc2cc(C(c3nnnn3C(C)(C)C)N3CCc4ccccc4C3)c(=O)[nH]c2cc1OC (configuration not stated) the results were Wnt bcat act 34.4*, esBAF inh -1.7 and MITF TRPM1 HTS -14.0.
Screening O=C(Nc1nc2ccccc2s1)c1ccccc1[N+](=O)[O-] returned Wnt bcat act 9.0, rRNA inh HTS -7.5, AF4-AF9 inh 4.6 and esBAF inh 49.8*.
CC(=O)NNc1nc(-c2ccc(NC(C)=O)cc2)cs1 was read as Wnt bcat act -7.5, rRNA inh HTS 12.3, AF4-AF9 inh -3.9 and MITF TRPM1 HTS 5.4.
Screening CSc1nsc(N/N=C/c2ccc3c(c2)OCO3)c1C#N returned Wnt bcat act 22.5, rRNA inh HTS -29.3*, AF4-AF9 inh 3.9 and MITF TRPM1 HTS 92.4*.
For C[C@H]1CN([C@@H](C)CO)C(=O)Cc2cc(NC(=O)Cc3cn(C)c4ccccc34)ccc2O[C@@H]1CN(C)Cc1ccc(-c2ccccc2)cc1 the results were rRNA inh HTS 2.0, AF4-AF9 inh 1.0 and esBAF inh 2.5.
Screening O=C(c1ccc2c(c1)CCN2S(=O)(=O)c1ccccc1)N1CCN(c2ccccc2F)CC1 returned Wnt bcat act 2.2, rRNA inh HTS -22.5*, AF4-AF9 inh -1.0, esBAF inh -2.3 and MITF TRPM1 HTS -5.7.
Screening CC(C(=O)NC1C=CS(=O)(=O)C1)N1C(=O)/C(=C\c2ccccc2)SC1=S (configuration not stated) returned Wnt bcat act -2.3, rRNA inh HTS -16.3*, AF4-AF9 inh 1.0, esBAF inh 8.2 and MITF TRPM1 HTS -6.3.
Screening CCc1ccccc1NC(=O)Nc1ccc(F)cc1F returned Wnt bcat act 0.8, rRNA inh HTS -4.3, AF4-AF9 inh -0.5, esBAF inh -13.6 and MITF TRPM1 HTS -2.4.
CNC[C@@H]1OCCCC[C@@H](C)Oc2ccc(NS(=O)(=O)c3ccc(C)cc3)cc2C(=O)N([C@@H](C)CO)C[C@@H]1C was read as rRNA inh HTS 2.2, AF4-AF9 inh -7.2 and esBAF inh -8.9.
For c1ccc(CN2CCC(=NNc3nc4ccccc4[nH]3)CC2)cc1 the results were rRNA inh HTS -26.6, AF4-AF9 inh 34.1*, esBAF inh 8.0 and MITF TRPM1 HTS -8.5.
`Cc1onc(-c2ccccc2)c1C(=O)NC1CCC(C)CC1` (configuration not stated) gave Wnt bcat act 444.0*, AF4-AF9 inh -0.1, esBAF inh -1.2 and MITF TRPM1 HTS 6.1.
CCN1CCN(CCCNC(=O)CCC(=O)N2CC(C)Oc3ccc(C)cc32)CC1 (configuration not stated) was read as Wnt bcat act -1.2, rRNA inh HTS 1.7, AF4-AF9 inh 48.9*, esBAF inh 0.4 and MITF TRPM1 HTS 7.0.
For O=C1c2ccccc2C(O)N1c1cccnc1 (configuration not stated) the results were Wnt bcat act -1.2, rRNA inh HTS -2.2, AF4-AF9 inh -8.1, esBAF inh 8.3 and MITF TRPM1 HTS 2.4.
CCOc1ccc(NC(=O)c2sc3nc4n(c(=O)c3c2C)CCC4)cc1 was read as Wnt bcat act 1.2, rRNA inh HTS 9.8, AF4-AF9 inh -1.5, esBAF inh 12.4 and MITF TRPM1 HTS 3.9.
CCC1CCCCN1CCCNC(=O)c1ccc2nc(N3CCC(C)CC3)sc2c1 (configuration not stated) was read as Wnt bcat act 16.1, rRNA inh HTS 1.5, AF4-AF9 inh 4.5, esBAF inh 58.2* and MITF TRPM1 HTS -41.0.
Cc1cc(Oc2nnnn2-c2ccccc2)ccc1Cl was read as MITF TRPM1 HTS 43.1.
`COc1ccccc1C(=O)O/N=C(\N)c1ccccn1` gave Wnt bcat act 53.9*, rRNA inh HTS 9.4, AF4-AF9 inh -2.9 and esBAF inh -36.3.
`COc1ccc(-c2ccc3c(n2)CCCN3S(=O)(=O)c2c(C)noc2C)cc1` gave Wnt bcat act 0.5, rRNA inh HTS -9.2 and AF4-AF9 inh 3.2.
For Fc1ccc2c(Cl)c(-c3nnc(-c4cccs4)o3)sc2c1 the results were Wnt bcat act 44.0* and esBAF inh -11.3.
`Cc1ccc(OC(C)C(=O)N2CCN(c3ccccn3)CC2)cc1` (configuration not stated) gave Wnt bcat act -2.6, rRNA inh HTS 8.6, AF4-AF9 inh 0.5, esBAF inh -7.0 and MITF TRPM1 HTS 3.0.
For Cc1ccc(CNC(=O)C2CCN(C(=O)c3cccc(Cl)c3)CC2)cc1 the results were Wnt bcat act -2.2, rRNA inh HTS 14.5, AF4-AF9 inh -0.2, esBAF inh -5.0 and MITF TRPM1 HTS -9.8.
For COc1cccc(C(=O)NCCN2C(=O)S/C(=C/c3cccs3)C2=O)c1OC the results were Wnt bcat act -1.6, rRNA inh HTS -39.2*, AF4-AF9 inh 0.3 and MITF TRPM1 HTS 6.2.
C/C(=N\NC(=O)c1ccco1)c1ccc(NC(=O)c2cccs2)cc1 was read as Wnt bcat act 39.3* and MITF TRPM1 HTS 31.9.
Screening CCOC(=O)C1(Cc2cccc(OC)c2)CCCN(C(=O)c2cc(C)on2)C1 (configuration not stated) returned Wnt bcat act 12.2, rRNA inh HTS -6.6, AF4-AF9 inh -6.0, esBAF inh 48.4* and MITF TRPM1 HTS 31.3.
For O=C(NNS(=O)(=O)c1cc(Cl)cc(Cl)c1)c1sccc1-n1cccc1 the results were Wnt bcat act 1.1, esBAF inh -9.0 and MITF TRPM1 HTS -0.6.
For CCOC(=O)C1(Cc2ccccc2)CCCN(C(=O)c2cnn(CC)c2)C1 (configuration not stated) the results were Wnt bcat act 24.0, rRNA inh HTS 0.4, AF4-AF9 inh -0.5, esBAF inh 65.2* and MITF TRPM1 HTS 90.9*.
`Cn1c(=O)c2[nH]c(CCCCCc3nc4ccccc4[nH]3)nc2n(C)c1=O` gave Wnt bcat act -5.2, rRNA inh HTS 6.3, AF4-AF9 inh 0.1 and esBAF inh -6.0.
C[C@@H]1CCCCO[C@@H](CN(C)S(C)(=O)=O)[C@H](C)CN([C@H](C)CO)C(=O)c2cc(NC(=O)NC3CCCCC3)ccc2O1 was read as rRNA inh HTS -1.5, AF4-AF9 inh -1.7 and esBAF inh 3.6.
`O=C(NNC(=O)c1ccccc1Br)c1ccccc1Cl` gave Wnt bcat act 1.1, rRNA inh HTS 11.0, AF4-AF9 inh -1.1 and MITF TRPM1 HTS 4.0.
For NC(=O)c1cc2ccccc2oc1=NCc1ccccc1 the results were esBAF inh 5.9 and MITF TRPM1 HTS 6.7.
Screening Nc1ccc2c(c1)C(=O)c1ccccc1-2 returned Wnt bcat act 31.7*, rRNA inh HTS -3.0, AF4-AF9 inh 16.4 and esBAF inh 15.3.
`CN=c1nc(-c2ccccc2)n(-c2ccccc2)s1` gave Wnt bcat act 0.7, AF4-AF9 inh 10.1, esBAF inh 54.7* and MITF TRPM1 HTS -7.3.
For Nc1ccc2nn(-c3ccccc3)nc2c1 the results were Wnt bcat act 12.2, rRNA inh HTS -9.7, AF4-AF9 inh 0.5, esBAF inh 57.5* and MITF TRPM1 HTS 1.1.
For C/C=C/c1ccc2c(c1)O[C@H](CN(C)C(=O)c1ccccn1)[C@H](C)CN([C@H](C)CO)S2(=O)=O the results were rRNA inh HTS -1.8, AF4-AF9 inh 0.1 and esBAF inh 0.8.
